Assay results published in a collection of fitness landscapes (doi:10.1016/j.celrep.2020.107928).
Whole data set: some 81,000 sequences, median “one-hybrid fitness for binding NBS DNA” near -0.1, cut for the highest 2% near 0.36. Only a selection was taken, and the highest values are over-represented in it overall.

B1: Caulobacter ParB omega fusion; a variant is named by its letters at X, in order, B8GW30 (parent)
chain: MESVVVGEPGMSEGRRGLGRGLSALLGEVDAAPAQAPGEQLGGSREAPIEILQRNPDQPRRTFREEDLEDLSNSIREKGVLQPILVRPSPDTAGEYQIVAGERAWRAAQRAGLKTVPIMVRELDDLAVLEIGIIENVQRADLNVLEEALSYKVLMEKFERTQENIAQTIGKSXSHVANXMRLLXLPDEVQSYLVSGELTAXHARAIAAAADPVALAKQIIEGGLSVRETEALARKAPNLSAGKSKGGRPPRVKDTDTQALESDLSSVLGLDVSIDHRGSTGTLTITYATLEQLDDLCNRLTRGI

Variants of: B1
Assay: one-hybrid fitness for binding NBS DNA (the Noc-binding site; scaled: cognate 1, non-cognate 0); higher = stronger binding
Details: with NBS DNA site
Outline: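 On M9-minus-histidine containing 0.1 mM IPTG and 5 mM 3-AT, E. coli USO cells with a HIS3 reporter, site 19 bp from the promoter, grew 48 hours at 37°C to select Caulobacter ParB libraries randomised at four specificity codons. Plasmids from before and after were Illumina-sequenced, with three replicate libraries pooled and variants under 10 reads left out. Fitness is the log change in variant-to-wild-type read ratio, rescaled against cognate and non-cognate.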

one-hybrid fitness for binding NBS DNA, 0.39:
RHQT

one-hybrid fitness for binding NBS DNA, 0.422:
QCHA

one-hybrid fitness for binding NBS DNA, 0.487:
QLKH

one-hybrid fitness for binding NBS DNA, 0.357:
RRAG

one-hybrid fitness for binding NBS DNA, 0.365:
QLKN

one-hybrid fitness for binding NBS DNA, 0.418:
RSQT

one-hybrid fitness for binding NBS DNA, 0.439:
QNRR

one-hybrid fitness for binding NBS DNA, 0.287:
RHYT

one-hybrid fitness for binding NBS DNA, 0.463:
RVGS

one-hybrid fitness for binding NBS DNA, 0.728:
RRFR

one-hybrid fitness for binding NBS DNA, 0.395:
RYCS
RAQT

one-hybrid fitness for binding NBS DNA, 0.441:
RYHS

one-hybrid fitness for binding NBS DNA, 0.397:
QIAR

one-hybrid fitness for binding NBS DNA, 0.497:
RYNS

one-hybrid fitness for binding NBS DNA, 0.504:
QNKR

one-hybrid fitness for binding NBS DNA, 0.329:
RIQT

one-hybrid fitness for binding NBS DNA, 0.45:
RYHT

one-hybrid fitness for binding NBS DNA, 0.243:
RHIT

one-hybrid fitness for binding NBS DNA, 0.513:
RCQT

one-hybrid fitness for binding NBS DNA, 0.371:
RYYS

one-hybrid fitness for binding NBS DNA, 0.298:
QCVA

one-hybrid fitness for binding NBS DNA, 0.284:
RKSA

one-hybrid fitness for binding NBS DNA, 0.643:
QCAR

one-hybrid fitness for binding NBS DNA, 0.526:
QSAR

one-hybrid fitness for binding NBS DNA, 0.33:
RHLT

one-hybrid fitness for binding NBS DNA, 0.203:
QNYR

one-hybrid fitness for binding NBS DNA, 0.757:
RRAR

one-hybrid fitness for binding NBS DNA, 0.306:
RRAM

one-hybrid fitness for binding NBS DNA, 0.201:
QIHA

one-hybrid fitness for binding NBS DNA, ≤ 0.2:
HANR
IMHC
VAPN
GWLG
KQKS
FLVG
LDND
SIIL
AHHA
SHVW
CFRT
RYCP
RYIS
RYCH
RYHN
RYDS
RYND
RYHD
RYWS
EYQC
PEMV
LCRH
YRHS
RYQF
RYGD
RYGC
RYHG
RYGN
RYGF
RYHQ
RYQY
TIRS
SHCW
PSRV
QMAC
DGSR
HLCR
TSRL
VDPI
VKWG
NFAR
TAGV
NERC
VQTI
RMTM
VKPG
MIPC
QEAR
QIAH
QSAD
QPAR
QSAH
PIRY
TWMC
IDTL
TIIR
NVDM
SALS
QLKD
QLVN
QLVH
QPKN
QLVS
QLKP
HLWL
WMPR
DMKY
PLDP
TIRA
EGSN
LRCP
GCSF
HDFR
DATM
TSVL
CRHF
RDQT
RHPT
RAQP
RAQC
CHYG
ASMD
FIRR
MIQP
RPQT
QPVA
NRKA
DRKA
TSKG
PRAV
TDDT
IQLF
LTEG
QNKN
QNVR
QNDR
MEGC
QPHA
ADPD
TEMV
FTMS
MEGT
APSI
RVGF
RVGH
RVGM
RVGD
RVGN

one-hybrid fitness for binding NBS DNA, 0.301:
QIFR

one-hybrid fitness for binding NBS DNA, 0.359:
QSKN

one-hybrid fitness for binding NBS DNA, 0.491:
RVGT

one-hybrid fitness for binding NBS DNA, 0.426:
RYGS

one-hybrid fitness for binding NBS DNA, 0.381:
RYQT

one-hybrid fitness for binding NBS DNA, 0.28:
QKHA

one-hybrid fitness for binding NBS DNA, 0.242:
RFQT

one-hybrid fitness for binding NBS DNA, 0.445:
QCKN

one-hybrid fitness for binding NBS DNA, 0.331:
QLKQ

one-hybrid fitness for binding NBS DNA, 0.573:
QLKS

one-hybrid fitness for binding NBS DNA, 0.629:
QRHA

one-hybrid fitness for binding NBS DNA, 0.373:
RYGT

one-hybrid fitness for binding NBS DNA, 0.692:
QRKA

one-hybrid fitness for binding NBS DNA, 0.583:
RHRT

one-hybrid fitness for binding NBS DNA, 0.511:
QRVA

one-hybrid fitness for binding NBS DNA, 0.275:
QSHA
